# Compound activity: PubChem BioAssay, National Center for Advancing Translational Sciences (NCATS)
# Shown is part of a subset that was picked to be rich in hits.
# CHX counter: Cycloheximide Counterscreen for Small Molecule Inhibitors of Shiga Toxin | cell reporter, cycloheximide protein synthesis inhibition counterscreen | AID 2314, 2010 | 300,000 compounds, 12% hits | max response, %; in the data active = max response mostly above about 13%, no sharp cut-off; inactive = mostly below about 14%; also: read at 38.3 µM for the half of the compounds with a filed dose; 0% is about no effect
# Lassa entry inh: qHTS for Inhibitors of binding or entry into cells for Lassa Virus; 300,000 compounds, 1.2% hits; AID 540256, 2011; Lassa virus pseudotype entry inhibition, cell reporter; Potency, µM (titrated, usually from 37.9 µM), without a hit: at the top dose activity change, negative = inhibition, most hits filed as inhibitors; calls by dose curve; tested in HEK293 cells; also: potency is read from the fitted curve at half-maximal effect; % is scaled to controls: 0 for no effect and ±100 for the full control effect; nearly all actives have a fitted effect of over 50% in size
# VACV mCherry inh: qHTS for Stage-Specific Inhibitors of Vaccinia Orthopoxvirus: mCherry Reporter Primary qHTS | 310,000 compounds, 0.63% hits | Vaccinia virus mCherry reporter infection, fluorescence | Potency, µM (doses to about 36.5 µM), for inactives: at the top dose activity change, negative = inhibition, most hits filed as inhibitors; calls by dose curve; tested in A549 cells; also: potency is read from the fitted curve at half-maximal effect; % is scaled to controls: 0 for no effect and ±100 for the full control effect; nearly all actives have a fitted effect of over 35% in size
# MARV entry inh: qHTS for inhibitors of binding or entry into cells for Marburg Virus; Potency, µM (doses to about 37.8 µM), without a hit: at the highest dose activity change, negative = inhibition, actives largely listed as inhibitors; Marburg virus pseudotyped entry inhibition, cell reporter; 300,000 compounds, 1.8% hits; calls by dose curve; tested in HEK293 cells; also: potency is read from the fitted curve at half-maximal effect; % is scaled to controls: 0 for no effect and ±100 for the full control effect
# Shiga inhibitor: A qHTS for Small Molecule Inhibitors of Shiga Toxin | inhibition, % at 38.7 µM | 290,000 compounds, 9.2% hits | Vero cells, Shiga toxin protein synthesis inhibition reporter; in the data active = inhibition mostly above about 28%, no sharp cut-off; inactive = mostly below about 43%; also: 0% is about no effect
# VACV Venus inh: qHTS for Stage-Specific Inhibitors of Vaccinia Orthopoxvirus: Venus Reporter Primary qHTS; Vaccinia virus Venus reporter expression, fluorescence; Potency, µM (top dose mostly 36.5 µM), inactives show at the top dose activity change, negative = inhibition, most hits filed as inhibitors; 330,000 compounds, 0.46% hits; AID 720580, 2013; calls by dose curve; tested in A549 cells; also: potency is read from the fitted curve at half-maximal effect; % is scaled to controls: 0 for no effect and ±100 for the full control effect; nearly all actives have a fitted effect of over 30% in size
# An asterisk follows results filed as active; i = inactive; ? = inconclusive; / = no result given; + = active, no number; [ ] = remark or other dose.
SMILES,CHX counter,Lassa entry inh,VACV mCherry inh,MARV entry inh,Shiga inhibitor,VACV Venus inh
Cc1cccc(/C=N/NC(=O)c2cccc(NC(=O)c3ccccc3)c2)n1,14.3*,1.9%,-22.4%,17.4%[46.1 µM],26.6,-5.8%
OCCNc1ncnc2c1c(-c1ccccc1)c(-c1ccccc1)n2Cc1ccco1,-2.6,?,0.6%,?,-4.1,-1.0%
NC(=O)CC(NC(=O)c1ccccc1)c1ccc(NCCc2ccc(F)cc2)c([N+](=O)[O-])c1 (stereo unspecified),-3.4,/,-4.7%,/,-6.9,?
O=C(Nc1cccc(C(=O)Nc2ccc(Cl)cn2)c1)c1ccccc1,10.1,/,/,/,57.9,/
CCOc1ccc(C(=O)Nc2ccccc2N2CCCC2)cc1,28.7*,-7.5%,-5.7%,2.9%,72.5,?
CCOc1ccc(NC(=O)c2ccc(F)c(S(=O)(=O)N(Cc3ccc(C(=O)OC)cc3)Cc3ccc(OC)c(OC)c3)c2)cc1,/,28.5%[46.1 µM],-14.7%,/,/,-9.6%
COc1ccc(C(=O)NC(=S)NNC(=O)c2c(-c3ccccc3)noc2C)cc1OC,-2.3,-24.2%[46.1 µM],-20.0%,-27.6%[46.1 µM],-3.1,-4.6%
COc1ccc(S(=O)(=O)N2CCOCC2)cc1C(=O)N1CCCCC1,-1.0,0.8%,i,19.0%,-4.2,-11.1%
Cn1c(N)c(S(=O)(=O)c2ccc(Br)cc2)c2nc3ccccc3nc21,0.9,8.1%,-4.9%,6.31µM*,-15.5,?
O=S(=O)(Cc1cc(-c2ccccc2)no1)c1ccccc1,33.8*,-0.9%[46.1 µM],-10.6%,?,65.3*,-23.1%
C=C(C)CNC(=O)CCc1nnc(Cc2cccc(C(F)(F)F)c2)o1,44.3*,13.5%[46.1 µM],i,?,123.2*,-12.6%
Cc1ccc(Nc2ccccc2)cc1,19.0*,11.2%,-12.2%,-1.5%[46.1 µM],12.9,1.4%
C(#Cc1c(-c2ccsc2)sc2ccccc12)c1ccsc1,/,/,i,/,/,-15.9%
O=C(CSc1ccc(-c2cccnc2)nn1)N1CCCC1,2.1,15.8%,-8.4%,-3.1%,10.5,15.7%
O=C(Nc1cccnc1)c1cc(-c2ccccc2)on1,13.4,5.2%,-12.6%,-12.0%,23.1,-8.9%
CN(C)/C=C/C(=O)c1cnc(-c2cccc(Cl)c2)s1,24.6*,/,/,/,66.9*,/
O=C(c1ccncc1)N1CCCC(N2CCN(c3ccc(F)cc3)CC2)C1 (stereo unspecified),27.3*,-5.2%,-8.7%,28.3%,38.8*,-12.2%
Cc1cccc(C(=O)N/N=C/c2ccc(OC3CSC3)cc2)c1,24.0*,-11.9%,-14.1%,-18.9%,15.4,-4.5%
COc1ccc(C(=O)/C(C#N)=N/Nc2ccc([N+](=O)[O-])cc2)cc1,-1.4,/,?,/,-2.7,?
COc1ccccc1/C=N/Nc1cc(C)nc2ccc(C)cc12,26.1*,21.2%[46.1 µM],?,-3.1%[46.1 µM],/,3.8%
CCC(C)NC(=O)CSc1ccc(S(=O)(=O)N(C)C2CCCCC2)cn1 (stereo unspecified),/,3.98µM*,-21.0%,?,/,-13.0%
COc1ccc(C(=O)N2CCC(C(=O)Nc3ccc4c(c3)OCCO4)CC2)cc1,48.4*,12.9%,-11.9%,11.2%,42.9,1.0%
N=c1c2c(-c3ccccc3)c(-c3ccccc3)n(Cc3ccco3)c2ncn1CCCN1CCOCC1,-5.2,-7.6%,-24.1%,7.08µM*,16.0,?
CC(C)(C)c1ccc(C2CC2C(=O)N/N=C\c2ccc[nH]2)cc1 (stereo unspecified),11.9*,?,?,?,48.1,3.98µM*
CC(=O)c1cccc(NS(=O)(=O)N2CCOCC2)c1,2.8,-1.9%[46.1 µM],-10.1%,-20.2%[46.1 µM],-8.1,-4.8%
SMILES,CHX counter,Lassa entry inh,VACV mCherry inh,MARV entry inh,Shiga inhibitor,VACV Venus inh
O=C(O)CCn1cc(C(=O)O)c(-c2ccccc2)n1,8.3,/,/,/,-13.1,/
COc1ccc(C(=O)Nc2ccc(S(=O)(=O)Nc3cc(C)nc(C)n3)cc2)cc1OC,-1.2,8.5%[46.1 µM],i,?,-3.0,-4.7%
Cc1cc(C)n2c(SCc3ccc(Br)cc3)nnc2n1,11.2*,/,/,/,34.7,/
Cc1cc(C(=O)N2CCN(c3cccc(Cl)c3)CC2)c(C)o1,-5.0,?,?,6.31µM*,-22.8,?
COc1ccc(NC(=O)c2oc3ccccc3c2NC(=O)c2ccco2)cc1,47.2*,-20.2%,/,?,35.1*,/
CCCc1c(C(=O)N/N=C(\C)c2ccccc2O)nnn1-c1nonc1N,/,/,?,/,/,-16.6%
Cc1ccc(CN2CCSc3ccc(C(=O)Nc4ccc(Cl)cc4)cc32)cc1,/,-3.5%[46.1 µM],-5.8%,8.2%[46.1 µM],/,-8.3%
